Compound activity from PubChem.
This is a sample that favours compounds with a hit; in the whole collection about 2.6% have one here.
ClpP mod: qHTS Assay for Activators of ClpP | ATP-dependent Clp protease proteolytic subunit (Bacillus subtilis (strain 168)), P80244 | purified B. subtilis ClpP, FRET peptide cleavage, 20 min | Potency, µM (highest dose often 57.5 µM), for inactives: top-dose activity change, negative = active | actives 1.9% (n = 340,000) | AID 651965, 2013; active means well fitted falling curve with a large enough effect; inconclusive means small, poorly fitted or top-dose-only effect; inactive means no such curve, though single readings can be large or run the other way; further: potency means the concentration at half of the fitted maximal effect; the source files actives as falling curves though it sought activators and does not explain the sign; nearly all actives have a fitted effect of over 65% in size
Target sequence (P80244 whole entry, looked up): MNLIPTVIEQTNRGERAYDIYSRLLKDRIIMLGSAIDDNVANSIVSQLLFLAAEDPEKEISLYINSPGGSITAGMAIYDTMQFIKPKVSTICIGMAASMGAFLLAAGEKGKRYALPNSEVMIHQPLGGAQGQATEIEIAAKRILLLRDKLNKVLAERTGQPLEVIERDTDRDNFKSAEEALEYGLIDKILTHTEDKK
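ClpP 10 microg/mL final, pH 8 Tris/KCl buffer with BSA, glycerol, Tween-20; compound pinned in; FRET-FV substrate; RT 20 min; Ex320/Em430; ΔFRET vs ADEP 5.8 microM, DMSO, no enzyme.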
TRPV1 agonist: human TRPV1 agonism; Q8NER1; TRPV1-expressing cells, Fluo-8 calcium influx, agonist mode; activation, % at 8.33 µM; actives 0.19% (n = 320,000); in the data active means activation above about 80%; inconclusive means between about 30% and that limit; further: 0% is about no effect
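Fluo-8 calcium influx in TRPV1-expressing cells, kinetic read (ex 480/em 520 nm). Compound added and read 3 min for agonist activity, followed by capsaicin at EC20 final and 2 min further read for enhancement.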
TRPV1 PAM: human TRPV1 potentiation; Q8NER1; actives 0.02% (n = 320,000); potentiation, % at 8.33 µM; TRPV1-expressing cells, Fluo-8 calcium influx, capsaicin EC20 potentiation; in the data active means potentiation above about 80%; inconclusive means between about 30% and that limit; further: 0% is about no effect
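Fluo-8 calcium influx in TRPV1-expressing cells, kinetic read (ex 480/em 520 nm). Compound added and read 3 min for agonist activity, followed by capsaicin at EC20 final and 2 min further read for enhancement.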
p53 reactivator: restores transcriptional activity of mutant p53; H1299 p53-A138V BP100-luciferase reporter, luminescence, 24 h; Potency, µM (doses to about 92.2 µM), without a hit: at the top dose activity change, positive = activation, usual class: activators; actives 0.063% (n = 320,000); AID 504706; active means well fitted activation curve with a large enough effect; inconclusive means small, poorly fitted or top-dose-only effect; inactive means no such curve, though single readings can be large or run the other way; further: potency means the concentration at half of the fitted maximal effect; % of control where 0% means no effect; nearly all actives have a fitted effect of over 45% in size
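H1299 (p53-null), stable ts p53-A138V + BP100-Luc; 1000 cells/well, Opti-MEM/10% FBS; cpd 4 pt, 1:5; 24 h, 37 deg C, 5% CO2; detection reagent 10 min RT; luminescence.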
KCNH2 3.1 inh: blocks the human KCNH2 3.1 channel isoform | activity change, % (tested at about 1.8 µM) | AID 720553 | actives 0.95% (n = 340,000) | U2OS KCNH2 3.1, thallium flux FluxOr; hits give low values;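 active means maximum activity change below -70%; inconclusive means maximum activity change from -70% to -50%; inactive means maximum activity change above -50%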;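 further: thallium influx rate constant from kinetic fluorescence after stimulation buffer; on the % scale 0 is the no-effect control and ±100 the full control effect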
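Channel expression came from 3.1 mutant virus (1.77 x 10^8 /mL) applied to suspended U2OS cells for 4 h. Flux was tracked with FluxOr dye plus Red40 quencher, and kinetic rate constants normalized to controls.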
KCNH2 WT inh: KCNH2 (human, wildtype) channel inhibition. Q12809. U2OS, BacMam KCNH2, thallium flux FluxOr; hits give low values. activity change, % at 1.84 µM. actives 0.37% (n = 340,000). AID 720551;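 active means maximum activity change below -70%; inconclusive means maximum activity change between -70% and -50%; inactive means maximum activity change above -50%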; further: on the % scale 0 is the no-effect control and ±100 the full control effect
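U2OS cells were transduced with wild-type KCNH2 virus (2.03 x 10^8 / mL) for 4 h at room temperature, then cultured overnight at 37 C. Thallium flux was read with FluxOr dye. Rate constants were normalized to DMSO controls.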
* = called active by the depositor; i = inactive; ? = inconclusive; . = no result shown.

SMILES	ClpP mod	TRPV1 agonist	TRPV1 PAM	p53 reactivator	KCNH2 3.1 inh	KCNH2 WT inh
CC(=O)c1ccc(NC(=O)Oc2ccccc2)cc1	-1%	14	-3	2%	11	5
C/C(=N\NC(=O)c1ccccc1-n1cccc1)C1CC1	?	0	0	4%	-76*	-4
CCOC(=O)c1oc2c(O)c(O)ccc2c(=O)c1-c1nncn1-c1ccccc1	22µM*	-2	5	14%	-4	-1
Cc1cc2[nH]c3ccccc3c2c(C)n1	28µM*	-1	0	?	5	-10
Cc1ccc(C(=O)OCC(=O)c2ccccc2)cc1	14µM*	3	-2	?	15	-2
CCOC(=O)C1(CCc2ccccc2)CCN(Cc2ccc(O)cc2)CC1	-2%	26	-47	-2%	-116*	-113*
CCOC(=O)C1(CC2CC2)CCN(Cc2ccc(OC)cc2F)CC1	.	2	-14	0%	-108*	17
CCC1CCCCN1C(=O)CCS(=O)(=O)c1cc2c(cc1C)NC(=O)CO2 (stereo not drawn)	2%	.	.	.	.	.
O=C(O)CCN1C(=O)c2ccc(NC(=O)c3cccs3)cc2C1=O	32µM*	-1	-3	-9%	10	-11
O=C(CN1CCN(S(=O)(=O)c2ccc(F)cc2)CC1)Nc1cccc(C(F)(F)F)c1	28µM*	.	.	3%	7	10
COc1ccc(N2CCN(CCCNC(=O)Cn3c(-c4cccs4)cc4ccccc43)CC2)cc1	4%	.	.	.	.	.
NC(=O)C1(N2CCCCC2)CCN(C(=O)Nc2ccc(F)cc2)CC1	0%	.	.	.	.	.
Cc1ccc(N2C(=O)c3ccc(C(=O)N4CCN(c5ccc(C)c(C)c5)CC4)cc3C2=O)cc1	-2%	-1	11	-1%	4	4
COc1ccc(NC(=O)C(c2ccccc2)N(C)C(=O)/C=C\c2ccc3c(c2)OCO3)cc1 (stereo not drawn)	4%	.	.	.	.	.
Cc1ccc2nc(CN3CCN(S(=O)(=O)c4ccc(F)cc4)CC3)oc2c1	-1%	.	.	.	.	.
O=S(=O)(c1cccc(Cl)c1)c1nnn2c1nc(NC1CCCC1)c1sccc12	-6%	.	.	.	.	.
Cc1ccccc1OCc1nnc(SCc2cc(=O)c3cc(F)ccc3[nH]2)n1C	1%	.	.	.	.	.
CCOC(=O)C1CCN(C(=O)CCNS(=O)(=O)c2ccc(C)cc2)CC1	1%	-5	-4	-1%	18	10
CCC(CC)NC(=O)Nc1ccccc1C(F)(F)F	-2%	10	-21	-4%	-18	-112*
COc1ccc(-c2nc(CSCC(=O)N3CCN(c4cccc(C)c4C)CC3)c(C)o2)cc1OC	-23%	.	.	.	.	.
O=C(NCCN1CCN(Cc2ccccc2)CC1)Nc1cc(Cl)cc(Cl)c1	0%	2	6	-6%	-93*	?
O=C1CC(C(=O)N2CCN(c3ccccn3)CC2)CN1Cc1ccccc1Cl (stereo not drawn)	32µM*	14	-3	2%	-8	-4
O=C(NCC1CC1)c1ccc(-c2cn[nH]c2)c2ccoc12	4%	.	.	.	.	.
COc1cccc(-c2cc(C(=O)N3CCc4ccccc4C3)[nH]n2)c1	2%	29	-17	10%	9	-302*
CCCCn1c(N)c(S(=O)(=O)c2ccc(C)cc2)c2nc3ccccc3nc21	.	10	-5	5%	-4	i
O=c1c2ccccc2sc2nc(CCl)nn12	16µM*	.	.	.	-23	1
COc1ccc(-c2c(NC(C)=O)n(C)c3ccccc3c2=O)cc1	25µM*	2	-2	0%	4	7
COCCCNc1ccn2nc(-c3ccc(OCc4ccccc4)cc3)cc2n1	5%	.	.	.	.	.
